PubChem BioAssay (EPA / NIEHS)
Calls of active or inactive are those of the source. The calls were made as follows: active = hit-call score of the fitted dose curve at least 0.9, where 1 is the maximum; inactive = score below 0.9.

Columns and labels:
[1] = read-out: TIMP metallopeptidase inhibitor 1 (TIMP1), TIMP1 (gene 7076); assay: BSK_hDFCGF_TIMP1: BioMAP Diversity Plus: hDFCGF Assay for TIMP metallopeptidase inhibitor 1 (TIMP1) Biomarker Activity (AID 2283062); details: primary human foreskin fibroblasts; actives raise or lower the signal
Method in brief: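 Primary human foreskin fibroblasts in the hDFCGF system were dosed with compound for 24 h, then TIMP-1 was measured by ELISA. Activity was fitted bidirectionally relative to DMSO control; parallel SRB staining assessed cytotoxicity.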

[2] = read-out: Monokine induced gamma interferon (MIG), CXCL9 (gene 4283); assay: BSK_hDFCGF_MIG: BioMAP Diversity Plus: hDFCGF Assay for Monokine induced gamma interferon (MIG) Biomarker Activity (AID 2283063); details: primary human foreskin fibroblasts; actives raise or lower the signal
Method in brief: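 ELISA read-out of MIG from primary human dermal fibroblasts 24 h post-dosing. Gain or loss of signal fitted bidirectionally, DMSO as baseline.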

[3] = read-out: Matrix Metallopeptidase 1 (MMP1), MMP1 (gene 4312); assay: BSK_hDFCGF_MMP1: BioMAP Diversity Plus: hDFCGF Assay for Matrix Metallopeptidase 1 (MMP1) Biomarker Activity (AID 2283064); details: primary human foreskin fibroblasts; actives raise or lower the signal
Method in brief: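 MMP1 levels quantified by ELISA 24 h after dosing human dermal fibroblast cultures, with parallel SRB total-protein staining for overt cytotoxicity. Data fitted in both directions against DMSO baseline.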

[4] = read-out: Vascular cell adhesion molecule 1 (VCAM1), VCAM1 (gene 7412); assay: BSK_hDFCGF_VCAM1: BioMAP Diversity Plus: hDFCGF Assay for Vascular cell adhesion molecule 1 (VCAM1) Biomarker Activity (AID 2283065); details: primary human foreskin fibroblasts; actives raise or lower the signal;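 as to AC50: VCAM-1 protein level quantified by ELISA after 24 h chemical exposure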
Method in brief: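 Primary human foreskin fibroblasts (hDFCGF system) were dosed with chemical and VCAM-1 was measured by ELISA 24 h later. Bidirectional curve fitting used DMSO as negative control and activity baseline.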

[5] = read-out: Plasminogen activator inhibitor-1 (PAI1), SERPINE1 (gene 5054); assay: BSK_hDFCGF_PAI1: BioMAP Diversity Plus: hDFCGF Assay for Plasminogen activator inhibitor-1 (PAI1) Biomarker Activity (AID 2283066); details: primary human foreskin fibroblasts; actives raise or lower the signal
Method in brief: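 Fibroblasts from human foreskin were treated with test chemical. After 24 h, PAI-1 was measured by ELISA. Activity was fitted in both directions relative to DMSO.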

[6] = read-out: Interferon-gamma inducible Protein 10 (IP10), CXCL10 (gene 3627); assay: BSK_KF3CT_IP10: BioMAP Diversity Plus: KF3CT Assay for Interferon-gamma inducible Protein 10 (IP10) Biomarker Activity (AID 2283068); details: primary human keratinocytes with fibroblasts; actives raise or lower the signal
Method in brief: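 KF3CT co-culture (keratinocytes + foreskin fibroblasts), 24 h compound, IP-10 by ELISA; bidirectional fit vs DMSO baseline.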

[7] = BSK_KF3CT_SRB: Viability Assessment in the BioMAP Diversity Plus: KF3CT Assay (AID 2283069); details: primary human keratinocytes with fibroblasts;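 also: total protein by sulforhodamine B staining as a cytotoxicity measure; read 24 h after compound addition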
Method in brief: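 Cytotoxicity was gauged by SRB staining (0.1% SRB, 10% TCA fixation, 560 nm) of parallel cultures at 24 h. The cells were primary human skin keratinocytes co-cultured with fibroblasts, and activity was fitted in both directions against DMSO.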

[8] = read-out: Interleukin-1 alpha (IL1a), IL1A (gene 3552); assay: BSK_KF3CT_IL1a: BioMAP Diversity Plus: KF3CT Assay for Interleukin-1 alpha (IL1a) Biomarker Activity (AID 2283070); details: primary human keratinocytes with fibroblasts; actives raise or lower the signal
Method in brief: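 IL-1a was detected by ELISA 24 h after chemical treatment of a co-culture of human skin keratinocytes and foreskin fibroblasts. Gain or loss of signal was fitted against the DMSO baseline.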

[9] = read-out: TIMP metallopeptidase inhibitor 2 (TIMP2), TIMP2 (gene 7077); assay: BSK_KF3CT_TIMP2: BioMAP Diversity Plus: KF3CT Assay for TIMP metallopeptidase inhibitor 2 (TIMP2) Biomarker Activity (AID 2283071); details: primary human keratinocytes with fibroblasts; actives raise or lower the signal
Method in brief: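 Chemicals were dosed onto human skin primary co-cultures of keratinocytes and foreskin fibroblasts, and TIMP-2 was measured by ELISA after 24 hours. Activity in either direction was fitted relative to DMSO.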

[10] = read-out: Intercellular Adhesion Molecule 1 (ICAM1), ICAM1 (gene 3383); assay: BSK_KF3CT_ICAM1: BioMAP Diversity Plus: KF3CT Assay for Intercellular Adhesion Molecule 1 (ICAM1) Biomarker Activity (AID 2283067); details: primary human keratinocytes with fibroblasts; actives raise or lower the signal
Method in brief: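 Human keratinocyte plus foreskin fibroblast primary co-culture was exposed to chemical for 24 h. ICAM-1 was then quantified by ELISA, and the data were fit bidirectionally against DMSO as the negative control and baseline.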

Measured: AC50

CN[C@H]1CC[C@@H](c2ccc(Cl)c(Cl)c2)c2ccc(S(N)(=O)=O)cc21
active: [1] 31.4 µM | [2] 34.5 µM | [3] 32.2 µM | [4] 11.9 µM | [5] 23.9 µM | [6] 28.3 µM | [7] 30.6 µM | [8] 29.1 µM | [9] 25.3 µM

OC[C@@H](O)[C@@H](O)[C@H](O)[C@H](O)CO
inactive: [1] | [2] | [3] | [4] | [5] | [10] | [6] | [7] | [8] | [9]

CC(C)c1ccc(C(=O)N=C(N)N)cc1S(C)(=O)=O
inactive: [1] | [2] | [3] | [4] | [5] | [6] | [7] | [8] | [9]

C=CCOC(=O)c1ccccc1C(=O)OCC=C
inactive: [1] | [2] | [3] | [4] | [5] | [10] | [7] | [8] | [9]

CCCCN(CCCC)CCCC
inactive: [1] | [2] | [3] | [4] | [5] | [10] | [6] | [7] | [8] | [9]

Cc1cc(NC(=O)C(=O)O)cc(C)c1Oc1ccc(O)c2c1CCC2
inactive: [1] | [2] | [3] | [4] | [5] | [10] | [6] | [7] | [8] | [9]

COC(=O)c1ccc(O)cc1
inactive: [1] | [2] | [3] | [4] | [5] | [10] | [6] | [7] | [8] | [9]

CCCCC(CC)COC(=O)CC(C(=O)OCC(CC)CCCC)S(=O)(=O)O (stereo not given)
active: [1] 20 µM | [2] 11.8 µM | [3] 25.7 µM | [4] 6.62 µM | [5] 9.12 µM | [6] 6.69 µM | [7] 8.47 µM | [8] 8.83 µM

CC(=O)C(C)=CC1C(C)=CCCC1(C)C (stereo not given)
inactive: [1] | [2] | [3] | [4] | [5] | [10] | [6] | [7] | [8] | [9]

c1cc(-c2ccncc2)ccn1
inactive: [1] | [2] | [3] | [4] | [5] | [10] | [6] | [7] | [8] | [9]

Oc1ccc2c(c1)OC[C@@H](N1CCC(O)(c3ccc(F)cc3)CC1)[C@H]2O
inactive: [1] | [2] | [3] | [4] | [5] | [10] | [7] | [8] | [9]

Cc1cccc(C)c1O
inactive: [1] | [2] | [3] | [4] | [5] | [10] | [6] | [7] | [8] | [9]

NC(=O)Cn1c(=O)cc(CCN2CCN(c3nccc4sccc34)CC2)c2ccc(F)cc21
inactive: [1] | [2] | [3] | [4] | [5] | [10] | [7] | [8] | [9]

NCCO
inactive: [1] | [2] | [3] | [4] | [5] | [10] | [7] | [8] | [9]

CCCCCCOCCO
inactive: [1] | [2] | [3] | [4] | [5] | [10] | [6] | [7] | [8] | [9]

CCCCCCCCCCCC(=O)OC
inactive: [1] | [2] | [3] | [4] | [5] | [10] | [7] | [8] | [9]

C=CCc1ccc(O)c(OC)c1
inactive: [1] | [2] | [3] | [4] | [5] | [10] | [6] | [7] | [8] | [9]

CC(=O)Oc1ccccc1C(=O)O
inactive: [1] | [2] | [3] | [4] | [5] | [10] | [6] | [7] | [8] | [9]

CN1CCCC1=O
inactive: [1] | [2] | [3] | [4] | [5] | [10] | [7] | [8] | [9]

CC1(C)NC(=O)NC1=O
inactive: [1] | [2] | [3] | [4] | [5] | [10] | [6] | [7] | [8] | [9]

Oc1ccc2ccccc2c1N=Nc1ccccc1
inactive: [1] | [2] | [3] | [4] | [10] | [7] | [8]
active: [5] 0.855 µM | [9] 3.97 µM

CCCCCCCCCCO
inactive: [1] | [2] | [3] | [4] | [5] | [10] | [6] | [7] | [8] | [9]

CCCCCCCCCCCCCO
active: [1] 13.1 µM | [2] 24.3 µM | [3] 15.6 µM | [4] 9.95 µM | [5] 12.9 µM | [10] 36.7 µM | [7] 31.9 µM | [8] 35.2 µM | [9] 34.1 µM

O=C(OCCCCCOC(=O)c1ccccc1)c1ccccc1
inactive: [1] | [2] | [3] | [4] | [5] | [10] | [7] | [8] | [9]

FC(F)(F)C(F)(F)C(F)(F)C(F)(F)C(F)(F)C(F)(F)CCI
inactive: [1] | [2] | [3] | [4] | [5] | [10] | [6] | [7] | [8] | [9]

CNCc1cc(F)ccc1Oc1ccc(Cl)c(Cl)c1
inactive: [1] | [2] | [3] | [4] | [5] | [10] | [6] | [7] | [8] | [9]

Cc1cccc([N+](=O)[O-])c1C
inactive: [1] | [2] | [3] | [4] | [5] | [6] | [7] | [8] | [9]

CC(=O)OCCOCCOCCOC(C)=O
inactive: [1] | [2] | [3] | [4] | [5] | [10] | [6] | [7] | [8] | [9]

COc1ccc(S(=O)(=O)N2C(=O)[C@@](c3ccccc3OC)(N3C[C@H](O)C[C@H]3C(=O)N(C)C)c3cc(Cl)ccc32)c(OC)c1
inactive: [1] | [2] | [4] | [5] | [10] | [7] | [8] | [9]
active: [3] 4.5 µM

Cc1oc(-c2ccccc2)nc1CCOc1cccc2c1ccn2CCC(=O)O
inactive: [1] | [2] | [3] | [4] | [5] | [7] | [8] | [9]

NCC1(Cc2noc(=O)[nH]2)CCCCC1
inactive: [1] | [2] | [3] | [4] | [5] | [7] | [8] | [9]

C[C@]12C=CC(=O)C=C1CC[C@@H]1[C@@H]2C(=O)C[C@@]2(C)[C@H]1CC[C@]2(O)C(=O)CO
inactive: [1] | [2] | [3] | [4] | [5] | [7] | [8] | [9]

COc1cc(S(=O)(=O)O)c(C)cc1N=Nc1c(O)ccc2cc(S(=O)(=O)O)ccc12
inactive: [1] | [2] | [4] | [5] | [10] | [6] | [7] | [8] | [9]

CCOc1ccc2c(c1)C(C)=CC(C)(C)N2
inactive: [1] | [5] | [10] | [6] | [7] | [8] | [9]
active: [2] 16.4 µM | [4] 3.97 µM

CC(C)(C)c1cc(O)c(C(C)(C)C)cc1O
active: [2] 20 µM | [4] 20 µM
inactive: [1] | [3] | [5] | [6] | [7] | [8] | [9]

CCCCCCCC=O
inactive: [1] | [2] | [4] | [5] | [10] | [6] | [7] | [8] | [9]

CC1(C)CC(N=C=O)CC(C)(CN=C=O)C1 (stereo not given)
inactive: [1] | [2] | [4] | [5] | [10] | [6] | [7] | [8] | [9]

Nc1ccc(S(=O)(=O)c2ccc(N)cc2)cc1
inactive: [1] | [2] | [3] | [4] | [5] | [6] | [7] | [8] | [9]

CCOC(=O)C(C)(C)Oc1ccc(Cl)cc1
inactive: [1] | [2] | [3] | [4] | [5] | [7] | [8] | [9]

C1CCC(SSC2CCCCC2)CC1
active: [4] 38.4 µM | [5] 30.8 µM | [6] 30 µM | [9] 5.11 µM
inactive: [1] | [2] | [3] | [7] | [8]
